# Assay results: PubChem BioAssay (NCATS)
# Results filed as inconclusive are left out. Calls of active or inactive are those of the source. The call rests on the fitted dose curve; in most records, active means well fitted cell-killing curve with a large enough effect; inconclusive means small, poorly fitted or top-dose-only effect; inactive means flat fitted curve, though single readings scatter.
# Assay: qHTS of pediatric cancer cell lines to identify multiple opportunities for drug repurposing: Primary screen for Rh18 cells (AID 1347102); further: nearly all actives have a fitted effect of over 65% in size
# Settings: Rh18 rhabdomyosarcoma viability, CellTiter-Glo luminescence, 48 h; series mostly up to 46 µM
# From the text: Drug repurposing or repositioning has been offered as a strategy for drug development in oncology programs. This approach has special potential for childhood cancers and other rare or orphan diseases, where the expected return on new drug development has been a disincentive to pharmaceuticals.
# In this project we exploit the poly-pharmacology of drugs to discover new indications via phenotypic screening of a panel of 19 well-characterized cell lines derived from solid tumors seen in children and adolescents. The goal is to identify approved drugs with previously unrecognized anticancer properties that has the potential to reveal new mechanisms and biological processes involved in carcinogenesis or drug resistance. We employed a titration-based paradigm (quantitative high-throughput screening or qHTS), where all compounds were tested at multiple concentrations for their effect on cell viability. Concentration-response curves (CRCs) were derived directly from the primary screen, and both potency and efficacy values were used to identify compounds with robust bioactivity profiles. We screened the NIH Chemical Genomics Center (NCGC) Pharmaceutical Collection (NPC) and Mechanism Interrogation Plate (MIPE) small molecule collections of approved and investigational compounds against these cell lines; and measured metabolically active cells after 48 hours of compound treatment as a proxy for cell viability.
# Assay Submitter: Nathalia J. Martinez, National Center for Advancing Translational Sciences, National Institutes of Health, Rockville, MD, USA; email: natalia.martinez@nih.gov
# [1] Shen, M et al. Quantitative high-throughput phenotypic screening of pediatric cancer cell lines identifies multiple opportunities for drug repurposing. Oncotarget 2017 Dec 19;9(4):4758-4772. PMID 29435139.
# The cells were obtained from University of North Carolina (UNC), Pediatric Preclinical Testing Program (PPT), and Coriell Institute (CI).
# qHTS cell viability assay:
# Cells were assayed in growth media at a density of 500-1,000 cells/well. Five microliters of cells were dispensed into 1,536-well, white, solid-bottom, TC-treated plates (Greiner Bio One) using a multidrop dispenser and incubated at 37 degrees C, 5% CO2, under a humidified atmosphere for 5 hours. Twenty-three nanoliters of compounds and controls (neutral control DMSO or positive control bortezomib at final concentration of 2.3 µM) were subsequently transferred by Kalypsys pintool. For primary screens, the MIPE collection was tested at 11-point dilutions (final concentrations range from 0.78 nM to 46 µM) and the NPC collection at 8-point dilutions (final concentrations range from 0.59 nM to 46 µM). Compounds tested in follow-up screens were assayed at 11-point dilutions. Cells were incubated for 48 hours, followed by addition of 3 µL of CellTiter-Glo (Promega). After a 15 min incubation at room temperature, samples were analyzed for luminescence intensity using a ViewLux High-throughput CCD imager equipped with clear filters.
row,SMILES,outcome
1,C[N+](C)(C)CC(O)CC(=O)[O-] (stereo not given),inactive
2,Nc1ccc(S(=O)(=O)c2ccc(N)cc2)cc1,inactive
3,CC1CCc2cc(F)cc3c(=O)c(C(=O)O)cn1c23 (stereo not given),inactive
4,CC(C)=CCC[C@@](C)(O)[C@H]1CC=C(C)CC1,inactive
5,CCOC(=O)OC(C)OC(=O)[C@@H]1N2C(=O)[C@@H](NC(=O)[C@H](N)c3ccccc3)[C@H]2SC1(C)C (stereo not given in full),inactive
6,NC(=O)N[C@@H](CCC(=O)O)C(=O)O,inactive
7,CC(=O)N(CC(O)CN(C(C)=O)c1c(I)c(C(=O)NCC(O)CO)c(I)c(C(=O)NCC(O)CO)c1I)c1c(I)c(C(=O)NCC(O)CO)c(I)c(C(=O)NCC(O)CO)c1I (stereo not given),inactive
8,Nc1ccncc1N,inactive
9,O=C(O)CCCCC1CCSS1 (stereo not given),inactive
10,Cc1[nH]c(C)c(Cl)c(=O)c1Cl,inactive
11,CCCCCCCCCCCCCCCCC(C(=O)O)C(O)(CC(=O)O)C(=O)O (stereo not given),inactive
12,CC1CCN(CCCC(=O)c2ccc(F)cc2)CC1,inactive
13,CCN[C@H]1CN(CCCOC)S(=O)(=O)c2sc(S(N)(=O)=O)cc21,inactive
14,CC(=O)[C@@]1(O)CC[C@H]2[C@@H]3C[C@H](C)C4=CC(=O)C=C[C@]4(C)[C@@]3(F)[C@@H](O)C[C@@]21C,inactive
15,CC[C@H](C)[C@H](N)C(=O)O,inactive
16,Cc1cccc(Nc2ccccc2C(=O)O)c1C,inactive
17,C1CCN2C[C@@H]3C[C@@H](CN4CCCC[C@@H]34)[C@H]2C1,inactive
18,O=C(NCCCN1CCOCC1)c1ccc(Cl)cc1,inactive
19,CC(=O)Oc1cccc(O)c1,inactive
20,CC(=O)N(CC(O)CO)c1c(I)c(C(=O)NCC(O)CO)c(I)c(C(=O)NCC(O)CO)c1I (stereo not given),inactive

row,SMILES,outcome
1,CCOc1ccc(C(=O)OCCN(CC)CC)cc1,inactive
2,O=C1c2ccccc2C(=O)C1c1ccc(Br)cc1,inactive
3,Nc1ncnc(Nc2ccccc2)n1,inactive
4,CC(=O)N1C[C@H](O)C[C@H]1C(=O)O,inactive
5,O=C(O)c1ccccc1OP(=O)(O)O,inactive
6,O=C(c1ccccc1)C(O)c1ccccc1 (stereo not given),inactive
7,NS(=O)(=O)c1cc2c(cc1C(F)(F)F)NCNS2(=O)=O,inactive
8,CCN1CC(CCN2CCOCC2)C(c2ccccc2)(c2ccccc2)C1=O (stereo not given),inactive
9,C[C@]1(Cn2ccnn2)[C@H](C(=O)O)N2C(=O)C[C@H]2S1(=O)=O,inactive
10,Cn1c(=O)c2c(ncn2CCO)n(C)c1=O,inactive
11,COc1ccc(NS(=O)(=O)c2ccc(N)cc2)nn1,inactive
12,CN(C(=O)c1c(O)c2ccccc2n(C)c1=O)c1ccccc1,inactive
13,O=C(O)/C=C/c1ccc(Cn2ccnc2)cc1,inactive
14,Cc1c(C(=O)NCCO)[n+](=O)c2ccccc2n1[O-],inactive
15,Cc1cccc(C(=O)O)c1O,inactive
16,CC(O)CCCCn1c(=O)c2c(ncn2C)n(C)c1=O (stereo not given),inactive
17,O=C(O)c1ccc(OCCCOc2ccc(C(=O)O)cc2)cc1,inactive
18,CCOC(N)=O,inactive
19,COc1ccccc1OCC(O)CO (stereo not given),inactive
20,NS(=O)(=O)c1cc(-c2nn[nH]n2)c(NCc2cccs2)cc1Cl,inactive
